Reference: the supplement of paper PMC8047044
“And” between values parts separate entries of the source, which are not always exact repeats. Identical values can stand only once.

Experiments:
Neuro-2a [1] = experiment: neurite formation score, plate-normalized to DMSO control mean 5.04 (score (0-8 scale)); higher = more or longer neurites; conditions: 1 µM
Protocol: (§1)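 Neuro-2a mouse neuroblastoma cells in PLL-coated 96-well plates were pre-treated for 1 h in DMEM(+) with each kinase inhibitor at 1 µM, then switched to serum-free DMEM(-) with inhibitor to induce neurite outgrowth and fixed about 2-3 h later. Three blinded observers scored neurite formation from 0 (no neurites) to 8 (long neurites on almost all cells).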

Neuro-2a [2] = experiment: as above; conditions: 0.1 µM
Protocol: as §1, with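 “at 0.1” for “at 1”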

| Structure (SMILES) | neurite formation score (Neuro-2a [1]) | neurite formation score (Neuro-2a [2]) |
| --- | --- | --- |
| N#Cc1c(NC(=O)c2cccc3ccccc23)sc2c1CCCC2 | 0.543 | 0.751 |
| C[C@@H]1CCNC(=O)c2cc3ccc(C(=O)Nc4nc5ccccc5n4CCCN(C)C)cc3n21 | 5.29 | 4.92 |
| CC[C@@H]1C(=O)N(C)c2cnc(Nc3ccc(C(=O)NC4CCN(C)CC4)cc3OC)nc2N1C1CCCC1 | 5.02 | 4.58 |
| Cc1cnc(-c2cnc(NCCNc3ccc(C#N)cn3)nc2-c2ccc(Cl)cc2Cl)[nH]1 | 5.29 and 4.57 | 4.92 and 4.04 |
| Cc1ncc(-c2ccnc(Nc3ccc(S(C)(=O)=O)cc3)n2)n1C(C)C | 4.24 | 3.54 |
| CCC(=O)Nc1cccc(Oc2nc(Nc3ccc(N4CCN(C)CC4)cc3OC)ncc2Cl)c1 | 5.63 | 4.25 |
| Nc1cccc(S(=O)(=O)N2CCCN(S(=O)(=O)c3ccc4c(c3)OCCO4)CC2)c1 | 4.14 | 4.09 |
| Cc1ccc(C(=O)Nc2ccc(CN3CCN(C)CC3)c(C(F)(F)F)c2)cc1C#Cc1cnc2[nH]ncc2c1 | 0.626 | 2.58 |
| Oc1cc(O)cc(/C=C/c2ccc(O)c(O)c2)c1 [Piceatannol] | 4.88 | 4.75 |
| O=C(NCc1ccccc1)c1csc(Nc2ccncn2)n1 [Thiazovivin] | 4.57 | 4.88 |
| Cc1ccc2nc(NCCN)c3ncc(C)n3c2c1 | 4.47 and 4.14 | 4.09 and 3.42 |
| Cn1cc(-c2ccc3c(c2)CCN3C(=O)Cc2cccc(C(F)(F)F)c2)c2c(N)ncnc21 | 4.36 | 5.25 |
| COc1cc(Nc2ncc(F)c(Nc3ccc4c(n3)N(COP(=O)(O)O)C(=O)C(C)(C)O4)n2)cc(OC)c1OC [Fostamatinib (R788)] | 4.8 | 3.76 |
| CN(C)Cc1cccc(N=C(c2ccccc2)c2c(O)[nH]c3cc(C(N)=O)ccc23)c1 | 4.24 | 4.54 |
| Oc1cccc(-c2nc(N3CCOCC3)c3oc4ncccc4c3n2)c1 | 5.24 | 4.04 |
| CNC(=O)c1nn(C)c2c1C(C)(C)Cc1cnc(Nc3ccc(N4CCN(C)CC4)cc3)nc1-2 | 3.29 | 4.58 |
| O=C(/C=C/c1ccc2ccccc2n1)c1ccncc1 | 5.21 | 3.08 |
| CN1CCN(S(=O)(=O)c2ccc(-c3cnc(N)c(C(=O)Nc4cccnc4)n3)cc2)CC1 | 2.88 | 4.75 |

| Structure (SMILES) | neurite formation score (Neuro-2a [1]) | neurite formation score (Neuro-2a [2]) |
| --- | --- | --- |
| Oc1ccc(Nc2nc(-c3ccc(Cl)cc3)cs2)cc1 | 4.21 | 2.42 |
| Cc1ccc(-c2csc3ncnc(SCCC(=O)O)c23)cc1 | 4.02 | 4.58 |
| Fc1cc(-c2cccc3ncc(-c4cnn(C5CCNCC5)c4)nc23)cc(F)c1CN1CCOCC1 | 4.47 | 4.09 |
| C=CC(=O)Nc1cccc(Oc2nc(Nc3ccc(N4CCN(C)CC4)cc3OC)ncc2Cl)c1 | 4.24 | 4.04 |
| O=C(NCCO)c1cccc(-c2cc(Nc3ccc(OC(F)(F)F)cc3)ncn2)c1 | 5.63 | 4.92 |
| CC(C)(C)c1cnc(CSc2cnc(NC(=O)C3CCNCC3)s2)o1 | 4.57 | 4.38 |
| CN([C@@H](Cc1ccc(OS(=O)(=O)c2cccc3cnccc23)cc1)C(=O)N1CCN(c2ccccc2)CC1)S(=O)(=O)c1cccc2cnccc12 | 2.9 | 4.54 |
| O=C(NOCC1CC1)c1ccc(F)c(F)c1Nc1ccc(I)cc1Cl | 3.91 | 4.71 |
| Cc1cc([C@@H](C)Nc2ccccc2C(=O)O)c2nc(N3CCOCC3)cc(=O)n2c1 | 4.57 | 4.54 |
| O=C1NCCCc2c1oc1ccc(O)cc21 | 5.29 | 4.58 |
| N#C/C(=C(/N)Sc1ccc(N)cc1)c1ccccc1C(F)(F)F | 3.91 | 4.71 |
| COc1ccc(-c2nc(N3CCOCC3)c3sc(CN(C)c4ncc(C(=O)NO)cn4)cc3n2)cn1 | 4.36 | 3.58 |
| Cn1c(=O)c(F)c(Nc2ccc(I)cc2F)c2c(=O)n(C[C@@H](O)CO)cnc21 | 4.88 | 4.42 |
| Cc1cccc(CC(=O)N2CCc3c2ccc(-c2cn(C)c4ncnc(N)c24)c3F)n1 | 4.21 | 4.42 |
| OCCn1cc(-c2cnc3nnn(Cc4ccc5ncccc5c4)c3n2)cn1 | 5.02 | 3.25 |
| C#Cc1cccc(Nc2ncnc3cc4c(cc23)OCCOCCOCCO4)c1 [Icotinib] | 4.8 | 5.09 |
| CCc1ccc(/C=C2/SC(=S)NC2=O)cc1 | 5.57 | 5.04 |
